PLCg1 inh = PLC-gamma1 (human) inhibition, primary screen; P19174; purified PLC-gamma1, fluorogenic substrate, fluorescence; inhibition, % at 12.2 µM; actives 0.84% (n = 370,000); in the data active = inhibition above about 9.5%
PLCb3 inh = blocks human PLC-beta3 enzyme activity; Purified PLC-beta3, fluorogenic substrate, fluorescence; Q01970; actives 0.18% (n = 370,000); AID 720704; inhibition, % at 12.2 µM; in the data active = inhibition above about 11%;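 note: 0% = median of compound wells on plate and 100% = full blocker control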
ADAM10 inh = inhibitors of human ADAM10 | O14672 | recombinant ADAM10, EDANS/DABCYL FRET peptide cleavage, 3 h | inhibition, % at 7 µM | actives 0.62% (n = 370,000);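 active = inhibition above a per-campaign cutoff equal to the mean of compounds falling between control-based bounds plus 3 SD, cut at about 20% in these data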;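 note: 0% = DMSO wells while the 100% control is not disclosed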
Target sequence (O14672 214-748 limits assumed): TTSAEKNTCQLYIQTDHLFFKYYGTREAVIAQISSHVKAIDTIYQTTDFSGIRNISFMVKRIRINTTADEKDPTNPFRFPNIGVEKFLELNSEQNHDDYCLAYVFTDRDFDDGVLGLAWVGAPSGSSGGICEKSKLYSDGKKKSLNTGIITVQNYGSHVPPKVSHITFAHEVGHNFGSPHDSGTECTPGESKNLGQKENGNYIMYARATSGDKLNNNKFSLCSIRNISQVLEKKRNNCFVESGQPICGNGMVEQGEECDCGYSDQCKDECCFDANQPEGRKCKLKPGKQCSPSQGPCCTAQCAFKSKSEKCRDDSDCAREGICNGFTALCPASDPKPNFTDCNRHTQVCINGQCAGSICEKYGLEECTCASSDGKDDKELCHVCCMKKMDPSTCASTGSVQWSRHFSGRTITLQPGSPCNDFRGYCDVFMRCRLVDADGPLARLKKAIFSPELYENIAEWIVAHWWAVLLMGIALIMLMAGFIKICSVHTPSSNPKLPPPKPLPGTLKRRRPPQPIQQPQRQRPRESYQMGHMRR
proKLK7 act = proKLK7 (human) activation, primary screen; purified proKLK7, EDANS-DABCYL substrate fluorescence; 100% is mature enzyme control, 0% vehicle; actives 0.9% (n = 370,000); P49862; activation, % at 7 µM;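 active = activation above the mean of all tested compounds plus 3 SD, computed per campaign excluding outliers beyond control limits, cut at about 13% in these data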
ADAM17 inh = ADAM17 inhibition, QFRET primary screen | P78536 | recombinant ADAM17, EDANS/DABCYL FRET peptide cleavage | inhibition, % at 6.95 µM | actives 0.83% (n = 370,000) | AID 720648;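 active = inhibition above the mean of compounds lying between control limits plus 3 SD, set per campaign, cut at about 8.5% in these data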;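 note: 0% = DMSO-only wells as the low control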
KLK7 act conf = proKLK7 activation, confirmation; shares compounds with proKLK7 act; purified proKLK7, EDANS-DABCYL substrate fluorescence; scaled: vehicle 0, mature enzyme 100; activation, % at 7 µM; actives 68% (n = 3,200); AID 686949;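 active = activation, as change over the incubation, above the mean of all tested compounds plus 3 SD, cut at about 13% in these data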
EDANS-DABCYL int = counter-screen for kallikrein-7 activators: EDANS-DABCYL optical interference. shares compounds with proKLK7 act. EDANS-DABCYL substrate fluorescence interference, no enzyme, 4 h; solvent 0%, active enzyme control 100%. activation, % at 7 µM. actives 80% (n = 3,200);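 active = activation above the all-compound mean plus 3 SD, ignoring values outside control-based bounds, cut at about 4.8% in these data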;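 note: value is the 4 h activation minus the activation read at time zero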
K7 EDANS ctr = EDANS fluorescence interference in dose response, no enzyme; EC50, µM; actives 20% (n = 250); shares compounds with proKLK7 act; EDANS-DABCYL peptide fluorescence interference;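 active = compounds that raise the fluorescence signal in this interference counterscreen, with EC50 at or below 10 µM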;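 note: intact quenched peptide substrate alone read at 355 nm excitation and 520 nm emission; signal is fluorescence gain from T0 to T4 after four hours at room temperature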
The depositor's hits bear a star; i = inactive; · = no result given. An excerpt weighted towards active compounds, which were near 2.9% of everything screened.

SMILES	PLCg1 inh	PLCb3 inh	ADAM10 inh	proKLK7 act	ADAM17 inh	KLK7 act conf	EDANS-DABCYL int	others
CC1CC(=O)C2=C(C1)Nc1nc3ccccc3n1C2c1cccnc1 (stereo not drawn)	i	i	i	76*	i	64*	72*
COc1ccc(NC(=O)c2sc3nc(-c4cccnc4)ccc3c2N)cc1OC	-317	i	-1	56*	-2	15*	16*
O=C(NCc1ccccc1)[C@H]1CCCN1C(=O)[C@H]1CCCN1C(=O)c1ccc(F)c(C(F)(F)F)c1	1	-1	-15	0	-6	·	·
CCCN1CCN(CCCNC(=O)C(CC)n2nc(C)c3sc4ccccc4c3c2=O)CC1 (stereo not drawn)	1	-10	-20	0	-9	·	·
CC(=O)c1c(O)ccc2c(-c3ccccc3)cc(=O)oc12	-300	-347	-39	5	-12	·	·
COc1ccc(CNS(=O)(=O)c2cc3c(cc2Br)CC(C)N3C(C)=O)cc1 (stereo not drawn)	-1	-2	-2	0	2	·	·
CC[C@@H]1C(c2ccccc2)=NN(c2ccc(Br)cc2)[C@H]1C(=O)N1CCOC1=O	-208	-282	-249	28*	-67	2	1
O=C1NC(c2ccc(Br)cc2)Nc2ccccc21 (stereo not drawn)	-259	-308	i	14*	-256	21*	15*	K7 EDANS ctr=>70
COc1ccc(N=c2oc3cc(O)ccc3cc2C(=O)NCC2CCCO2)cc1 (stereo not drawn)	-371	-468	i	16*	i	8	11*
CCCC(=O)Nc1ccc2nn(-c3ccc(OC)cc3)nc2c1	i	i	i	18*	i	35*	-4	K7 EDANS ctr=>70
COc1ccc(OC)c(/C=C/C(=O)OCC(=O)NCc2cccs2)c1	i	i	-165	15*	-43	9	21*
Clc1ccc(CN2CCN(N=Cc3ccncc3)CC2)cc1	0	5	3	0	2	·	·
CC(=O)c1ccc(-c2cc(C(C)=O)c3n(c2=O)CCC3)cc1	i	i	i	44*	-459	61*	74*
COCCNC(=O)/C(C#N)=C/c1cn(CC(=O)NCc2ccco2)c2ccccc12	-6	-11	-7	75*	-6	8	5.8*
O=C(OCC#CCSc1nnc(-c2cccc3ccccc23)o1)c1ccc(F)nc1	-7	-23	-60	·	-18	·	·
O=C1Nc2ccccc2/C1=C/c1cnc(-c2ccccc2)[nH]1	-31	-54	6	20*	0	40*	54*
Cc1oc2c(CN3CCOCC3)c(O)ccc2c(=O)c1-c1ccc(Cl)cc1	-373	i	i	49*	-253	7	6.1*
CCOC(=O)c1cnc2cc3c(cn2c1=O)CCCC3	-153	-170	i	13*	i	6	10*
COC(=O)C1Cc2c([nH]c3ccccc23)CN1 (stereo not drawn)	-88	-117	-259	19*	-60	11	8.9*
O=C1C=CN2CCOCC2C1 (stereo not drawn)	-2	-2	-8	0	-2	·	·
Cc1c(NC(=O)c2ccc3c(c2)OCO3)cccc1-c1nc2ccccc2o1	7	-2	-3	0	5	·	·
Cn1c(SCC(=O)c2c(N)n(C)c(=O)n(C)c2=O)nnc1-c1ccccc1F	-1	-2	-2	0	-1	·	·
COc1ccc2ccccc2c1C1NC(=O)c2ccccc2N1 (stereo not drawn)	-307	-409	i	16*	-210	13	6.6*
Cc1cccc(-c2cccc3nccn23)c1	-176	-249	i	11	-315	·	·
CC1CCCCN1C(=O)c1cc2c(=O)n3ccccc3nc2s1 (stereo not drawn)	i	i	i	32*	i	40*	40*
SMILES	PLCg1 inh	PLCb3 inh	ADAM10 inh	proKLK7 act	ADAM17 inh	KLK7 act conf	EDANS-DABCYL int	others
COc1ccc(-c2[nH]nc3oc(=O)cc(C)c23)cc1	i	i	i	13*	-187	15*	21*
CC(=O)Nc1ccc(Nc2nnc(-c3ccc(C)c(S(N)(=O)=O)c3)c3ccccc23)cc1	-14	-26	7	1	-2	·	·
COC[C@H]1CCCN1c1ccc2c(c1)O[C@H](C)CCN(C1CC1)S2(=O)=O	-1	1	-2	1	-1	·	·
CC(=O)Nc1nc2ncccn2c1-c1ccc(C)cc1	i	i	i	23*	-339	48*	50*
Cc1cccc(-c2cc(N3CCCN(C)CC3)n3nccc3n2)c1	-296	-344	i	29*	-154	-3	-3
CC(C)CCNC(=O)C1CCN(c2cncnc2)CC1	-7	-9	-13	-1	-5	·	·
O=S1(=O)c2c(F)cccc2OC(COc2ccccc2)CN1CCc1ccc(F)cc1 (stereo not drawn)	-3	-1	9	0	3	·	·
Nc1cccc2c1C(=O)N(C(=O)c1ccco1)C2=O	-299	-413	-102	32*	-22	154*	178*
Cc1cc(C)c(S(=O)(=O)NCc2ccccn2)cc1C	0	-11	-6	-1	-2	·	·
C=CCNC(=S)NNC(=O)c1cccn(Cc2ccc(Cl)c(Cl)c2)c1=O	-17	-19	-436	22*	-56	33*	36*
COC(=O)C1=CNC=C(C(=O)OC)C1c1ccc(C(=O)OC)cc1	-452	i	i	13*	-432	19*	14*	K7 EDANS ctr=>70
CCCn1c(=NC(=O)c2ccco2)c(C(=O)OCC)cc2c(=O)n3ccccc3nc21	-498	i	i	89*	i	35*	35*
CN(C)S(=O)(=O)c1cccc(NC(=O)CSc2nc3ccccc3[nH]2)c1	8	-1	0	1	-2	·	·
N#Cc1cnn2c(-c3ccccc3)ccnc12	i	i	-465	45*	-214	59*	66*
COc1ccccc1CNc1cncnc1	-11	-25	-53	0	-26	·	·
Cc1ccc(NC(=O)Cn2c(/C=C/c3ccccc3)nc3ccccc32)cc1C	-143	-194	-157	29*	-36	49*	43*
CCCCc1cc(=O)oc2cc(OCC(=O)N3CCOCC3)ccc12	-11	-17	-106	0	-39	·	·

Screens (PubChem)
